About 83,000 compounds went through this panel and 20% of them were active in at least one assay; those are over-represented in the sample as a whole.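 Note: values are percent growth. 100 is the growth of untreated cells, values between 100 and 0 indicate rising inhibition; between -100 and 0 indicates cell death.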 Values without a mark were called inactive. Calls of active or inactive are those of the source. Rule for the calls: active = growth percent below 10; inactive = the rest.
What follows are compounds tested on SK-MEL-2 melanoma (assay: NCI-60 one-dose screen, 48 h (100 = growth as untreated, 0 = no growth, -100 = all killed)). Details: 10 µM unless noted.
Work on N#Cc1cccc(CN2CCC3=C(C2)C(=O)N(Cc2ccc(Cl)cc2)C2=NCCN23)c1 yielded a growth of 39.5%.
Compound COc1ccc(Oc2ccc(/C=N/NC(=O)CSc3nc4ccccc4c(=O)n3-c3ccc(Cl)cc3)cc2)cc1 has a growth of 97.6%.
In the case of O=C(NNc1nc2cc(F)c(F)cc2n2c(CN3CC4CNCC4C3)ccc12)c1ncccn1 (stereo not drawn), the growth is reported as 9.68% (active).
COc1cc(/C=C2\C(=O)Nc3cc(Cl)ccc32)ccc1OCc1ccc(F)cc1 showed a growth of 99.8%.
Work on C#CCOc1ccc(/C=N\Nc2nc(-c3ccc(C)cc3)cs2)cc1OC yielded a growth of 96.1%.
C=CCOc1cccc(/C=C2\SC(=S)N(C3CC(=O)N(c4ccc(Br)cc4)C3=O)C2=O)c1 (stereo not drawn) showed a growth of 117%.
COc1ccc(S(=O)(=O)NCCCNc2nccc(-c3[nH]c(-c4ccccc4)nc3-c3ccc(Cl)c(O)c3)n2)cc1 showed a growth of 15.4%.
CCn1c2ccccc2c2cc(-n3nncc3-c3ccccc3)ccc21 showed a growth of 68.2%.
In the case of N#Cc1cccc(CN2CCC3=C(C2)C(=O)N(Cc2ccc(Cl)cc2)C2=NCCCN23)c1, the growth is reported as 26.4%.
COc1ccc(COc2ccc(/C=C3\C(=O)Nc4ccccc43)cc2OC)cc1 was tested, and the growth was 108%.
In the case of O=C(NNc1nc2cc(F)ccc2n2c(CN3CC4CNCC4C3)ccc12)c1cnccn1 (stereo not drawn), the growth is reported as 30.9%.
With COc1ccc2[nH]cc(-c3csc4nc(-c5ccccc5)cn34)c2c1 the growth was -5.6% (active).
In the case of COC(=O)C[Se]C(=O)Cc1c(C)n(C(=O)c2ccc(Cl)cc2)c2ccc(OC)cc12, the growth is reported as 86.8%.

Reference: PubChem BioAssay (NCI)
